According to PubChem BioAssay AID651815 (National Center for Advancing Translational Sciences (NCATS), 2012):
In all, about 2,100 compounds went through this assay and about 1,100 (52%) were called active. Roughly 29% stayed inconclusive and do not appear here. Calls come from the whole dose curve; as a rule, active = well fitted inhibition curve with a large enough effect; inconclusive = small, poorly fitted or top-dose-only effect; inactive = no such curve, though single readings can be large or run the other way. So high a share suggests a set chosen from earlier hits. The list shows a part of the results.

These molecules were tested against DNA dC->dU-editing enzyme APOBEC-3F (Homo sapiens) (UniProt Q8IUX4) (assay: qHTS for inhibitors of Vif-A3F interactions: Cherry picks counterscreen). Conditions: HeLa A3F-eYFP/Vif cells, eYFP fluorescence, 24 h; series mostly up to 46.1 µM; activity, negative = inhibitor: at the top concentration.
Procedure, shortened: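 Rescue of Vif-driven A3F-eYFP degradation read as cellular eYFP fluorescence after 24 h compound exposure (several concentrations) in stable HeLa cells; MG132 (2 mM stock) as positive control.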
% is set by controls: 0 for no effect and ±100 for the full control effect; potency is the fitted concentration of half-maximal effect.
Note: nearly all actives have a fitted effect of over 65% in size.

DNA dC->dU-editing enzyme APOBEC-3F (Homo sapiens), sequence (Q8IUX4 whole entry, looked up): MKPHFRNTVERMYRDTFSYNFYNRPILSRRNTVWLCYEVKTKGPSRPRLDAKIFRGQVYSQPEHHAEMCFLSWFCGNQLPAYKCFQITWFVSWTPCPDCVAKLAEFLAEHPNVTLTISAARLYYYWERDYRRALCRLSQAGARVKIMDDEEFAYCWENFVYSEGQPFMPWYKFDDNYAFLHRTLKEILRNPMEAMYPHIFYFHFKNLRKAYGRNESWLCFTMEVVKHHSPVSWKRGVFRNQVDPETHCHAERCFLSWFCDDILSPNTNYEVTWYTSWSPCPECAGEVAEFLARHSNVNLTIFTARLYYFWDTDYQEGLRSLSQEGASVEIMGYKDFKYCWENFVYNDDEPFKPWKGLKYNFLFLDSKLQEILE

Row | Compound | Potency | activity, negative = inhibitor
1 | COc1c(-c2ccc(O)c(O)c2)oc2cc(O)cc(O)c2c1=O | 12.5 µM (active) | 
2 | CCOc1cc(/C=C2\CCC/C(=C\c3cc(Cl)c(O)c(OCC)c3)C2=O)cc(Cl)c1O | 12.5 µM (active) | 
3 | CN(C)c1ccc(/C=C/c2ccnc3ccccc23)cc1O | 18.4 µM (active) | 
4 | O=C1[C@@H]2[C@@H](CN3CN(c4ccccc4)N=C(c4ccccc4)[C@@]23c2ccccc2)C(=O)N1c1ccccc1 |  | 15.5% (inactive)
5 | COc1cccc(N=C2NC(=O)/C(=C/c3cc([N+](=O)[O-])ccc3O)S2)c1 |  | -25.7% (inactive)
6 | CC(C)(C)n1ncc2c(=O)n(CC(=O)NCc3ccc(F)cc3)cnc21 | 14 µM (active) | 
7 | COc1ccc2c(Cl)c(C(=O)N/N=C3\CCCC(=O)C3)sc2c1 | 17.7 µM (active) | 
8 | Cc1ccc(-c2nc(-c3cc4cccc(OCc5cccc(F)c5)c4oc3=O)no2)cc1 | 23.1 µM (active) | 
9 | O=C(OCCC12CC3CC(CC(C3)C1)C2)c1ccc(NCc2cc(O)ccc2O)cc1 | 15.8 µM (active) | 
10 | S=C(NCCSCc1ccc(Cl)cc1)Nc1ccccc1 |  | -10.3% (inactive)
11 | CC[N+](C)(C(=O)O)/C(=C\c1ccccc1)c1ccnc2ccccc12 (stereo unspecified) | 18.4 µM (active) | 
12 | O=c1c(Cl)c2oc3ccccc3nc-2c2ccccc12 | 16.4 µM (active) | 
13 | O=C(CC1CC2CCC1C2)Nc1nc(-c2ccccn2)cs1 (stereo unspecified) |  | 17.2% (inactive)
14 | CN(C)CCCN(C(=O)/C=C/c1cccs1)c1nc2ccc(F)cc2s1 |  | -13.7% (inactive)
15 | Cc1cc(/C=C2\SC(=S)N(C)C2=O)c(C)n1-c1ccc(O)cc1 | 18.4 µM (active) | 
16 | CCN(CC)CCCNc1ccc2ncn3c4ccc(O)cc4c(=O)c1c23 | 20.6 µM (active) | 
17 | Cc1ccc(C2=NN(S(=O)(=O)c3ccccc3)C(c3ccccc3O)C2)cc1 (stereo unspecified) | 18.4 µM (active) | 
18 | Cc1c(C(=O)C(=O)N2CC=C(c3ccccc3)CC2)c2ccccc2n1C | 2.5 µM (active) | 
19 | CCOc1ccc(N(C)c2ccc(/C=C3/SC(=S)NC3=O)cc2)cc1 | 15.8 µM (active) | 
20 | O=C(NC(=S)Nc1c(Cl)cc(Cl)cc1Cl)c1ccccc1 |  | 0.68% (inactive)
21 | CCc1ccc2nc(SCC(=O)N3CC(=O)Nc4ccccc43)c(C#N)cc2c1 | 14 µM (active) | 

Row | Compound | Potency | activity, negative = inhibitor
22 | C=C(C(=O)c1ccccc1)C(C)C(=C)C(=O)c1ccccc1 | 3.53 µM (active) | 
23 | O=[N+]([O-])c1ccc(N/N=C/c2c[nH]c3ccccc23)c(S(=O)(=O)Nc2ccc(Cl)cc2)c1 | 18.4 µM (active) | 
24 | O=C(CSc1ccccc1)Nc1nc2ccccc2[nH]1 | 8.86 µM (active) | 
25 | CCOC(=O)c1cc(-c2ccccc2)sc1NC(=S)Nc1cc(C)ccn1 | 18.4 µM (active) | 
26 | COC(=O)c1c(-c2cccnc2)csc1NC(=O)c1ccc2c(c1)OCO2 |  | -20.7% (inactive)
27 | CCOC(=O)N1CCN(C(=O)c2ccccc2-c2ccccc2)CC1 | 2.8 µM (active) | 
28 | Cc1ccccc1OCC(=O)NNC(=O)Nc1ccc(Cl)cc1 | 4.98 µM (active) | 
29 | Cc1sc(-c2cc3c([nH]c2=O)CC(c2ccccc2)CC3=O)nc1-c1ccc(Cl)cc1 (stereo unspecified) | 8.2 µM (active) | 
30 | COc1cc(OC)c(/C=C/c2ccc3ccccc3[n+]2C)c(OC)c1 | 11.6 µM (active) | 
31 | CCN(CC)c1ccc(/C=N/NC(=O)c2ccco2)cc1 | 6.27 µM (active) | 
32 | CN(C)c1ccc(/C=C2\SC(=S)N(Nc3ncc(C(F)(F)F)cc3Cl)C2=O)cc1 | 6.51 µM (active) | 
33 | N#CC1=C(N)Oc2cc(N)ccc2C1C1CC=CCC1 (stereo unspecified) | 5.59 µM (active) | 
34 | O=C(CSc1nc(-c2ccco2)cc(C(F)(F)F)n1)Nc1cccnc1 | 11.2 µM (active) | 
35 | O=C(NCc1cccc(F)c1)c1cccc2c1C(=O)c1ccc(N3CCCC3)cc1S2(=O)=O | 17.7 µM (active) | 
36 | CCCSc1ncc(Cl)c(C(=O)Nc2sc3c(c2C(N)=O)CCCC3)n1 | 18.4 µM (active) | 
37 | COc1ccc(NC(=O)/C(C#N)=C\C=C\c2ccco2)cc1 | 7.04 µM (active) | 
38 | O=C1c2cccc3c([N+](=O)[O-])c(O)cc(c23)C(=O)N1Nc1ccccc1 | 23.1 µM (active) | 
39 | O=C(N/N=C\C=C\c1ccc([N+](=O)[O-])o1)c1cccs1 | 15.8 µM (active) | 
40 | Cc1cc(C)cc(NC(=S)NC(=O)C2CC2)c1 |  | 1.05% (inactive)
41 | Cc1cc(/C=N/NC(=O)c2cc3ccccc3o2)c(C)n1C |  | -21.4% [at 36.9 µM] (inactive)
42 | COc1ccc(C(=O)Nc2cc(C(C)=O)c(/C=C/N(C)C)oc2=O)cc1 | 12.5 µM (active) | 

Row | Compound | Potency | activity, negative = inhibitor
43 | CN(C)CCCNc1cc(N2CCN(C3CCCCC3)CC2)c2noc3c2c1C(=O)c1ccccc1-3 | 2.59 µM (active) | 
44 | COc1ccc(COn2c(=O)c(C)[n+]([O-])c3ccccc32)cc1OC |  | -14.5% [at 36.9 µM] (inactive)
45 | COc1cccc(C(=O)Nc2ncc3c(n2)CC(c2ccc(OC)cc2OC)CC3=O)c1 (stereo unspecified) | 11.2 µM (active) | 
46 | CC(C)CCNC(=O)c1ccc2c(c1)NC(=O)C(CS(=O)(=O)Cc1cccc(Br)c1)N2 (stereo unspecified) |  | -23.1% (inactive)
47 | C=C(NC(=O)C(=C)NC(=O)c1csc(C2=NC3c4csc(n4)C4NC(=O)c5csc(n5)C(C(C)(O)C(C)O)NC(=O)C5CSC(=N5)/C(=C/C)NC(=O)C(C(C)O)NC(=O)c5csc(n5)C3(CC2)NC(=O)C(C)NC(=O)C(=C)NC(=O)C(=C)NC(=O)C(C(C)C)NC2C=Cc3c(C(C)O)cc(nc3C2O)C(=O)OC4C)n1)C(N)=O (stereo unspecified) | 5.59 µM (active) | 
48 | COc1ccc(S(=O)(=O)Nc2cccc(-c3ccc4nncn4n3)c2)cc1 | 3.14 µM (active) | 
49 | CC1CC(C)CN(CC(=O)c2c[nH]c3ccccc23)C1 (stereo unspecified) | 20.6 µM (active) | 
50 | CN1CCC(OC(=O)c2cc3cc(Cl)cc(Cl)c3oc2=O)CC1 |  | -1.35% [at 36.9 µM] (inactive)
51 | CN(/N=C/c1ccc(N(C)C)cc1)C1=NS(=O)(=O)c2ccccc21 | 11.2 µM (active) | 
52 | C/C(=N\NC(=S)NCc1ccccc1)c1cccs1 |  | 0.839% (inactive)
53 | COc1ccc(C(=O)NC2CCCc3ccccc32)cc1[N+](=O)[O-] (stereo unspecified) | 8.86 µM (active) | 
54 | COCCOC(=O)c1[nH]c2c(c1C)C(=O)CC(c1ccccc1)C2 (stereo unspecified) | 1.77 µM (active) | 
55 | O=c1cc(-c2ccccc2)[nH]c2ccccc12 | 2.23 µM (active) | 
56 | COc1cc(C(=O)N/N=C(\C)c2ccccn2)cc(OC)c1OC | 0.559 µM (active) | 
57 | COc1cc(C(=O)Nc2ccc3c(c2)ncn3C)cc(OC)c1OC | 5.59 µM (active) | 
58 | CCN1C(=O)/C(=C/c2ccc(N3CCCC3)cc2)NC1=S | 20.6 µM (active) | 
59 | Cc1ccc2nc(NS(=O)(=O)c3ccc(Cl)cc3)c(Nc3ccc(C(=O)O)cc3)nc2c1 | 14.6 µM (active) | 
60 | CN(C)c1ccc(/C=C2\Oc3ccc(C#Cc4cccc(N)c4)cc3C2=O)cc1 | 15.8 µM (active) | 
61 | CCSc1nnc(-c2sc3nnc(-c4ccccc4)c(-c4ccccc4)c3c2N)o1 | 4.11 µM (active) | 
